The structures appear in SMILES notation. Records with an inconclusive call do not appear. A number with no mark means an inactive call. The source made the active and inactive calls. The call rests on the fitted dose curve; in most records, active means well fitted cell-killing curve with a large enough effect in the repeat runs; inconclusive means weak or mixed curves; inactive means flat fitted curve, though single readings scatter.
On the % scale 0 is the no-effect control and ±100 the full control effect.

The assay in a line: qHTS assay to identify small molecule antagonists of the TGF-beta/Smad signaling pathway - cell viability counter screen (AID 1346824). Further: nearly all actives have a fitted effect of over 50% in size. The conditions noted are these: SBE-bla HEK293T viability, CellTiter-Glo luminescence; series mostly up to 76.8 µM. The source says:
U.S. Tox21 Program National Center for Advancing Translational Sciences [NCATS] NIH Chemical Genomics Center [NCGC] U.S. Environmental Protection Agency [EPA] National Institutes of Environmental Health Sciences [NIEHS] National Toxicology Program [NTP] U.S. Food and Drug Administration [FDA] Tox21 Assay Overview: Transforming growth factor beta (TGF-beta) superfamily consists of a large number of structurally related dimeric proteins that act as hormones or local mediators in regulating a wide range of biological functions. This superfamily includes TGF-betas themselves, the bone morphogenetic proteins (BMPs) and the activins. These ligands induce oligomerization of serine/threonine receptor kinases and phosphorylate the cytoplasmic signaling molecules of Smad protein family. CellSensor SBE-bla HEK 293T cell line (Life Technologies, Carlsbad, CA), responsive to TGF-beta was used to screen Tox21 10K compound library for identification of agonists/antagonists of the Smad signaling pathway. This cell line contains a beta-lactamase reporter gene under control of the Smad binding element (SBE) stably integrated into HEK 293T cells. Also cytotoxicity of the compounds was tested in parallel by measuring the cell viability using CellTiter-Glo assay system in the same wells.
Tox21 Assay Protocol Summary: SBE-bla HEK 293T cells were dispensed at 4,000/well in 5 uL of assay medium into black wall/clear-bottom 1536-well plates using a Multidrop Combi (ThermoFisher Scientific, Waltham, MA) dispenser. After the assay plates were incubated at 37 C and 5% CO2 for an overnight, 23 nL of compounds dissolved in DMSO, positive controls or DMSO only was transferred to the assay plate by a Pintool station (Kalypsys, San Diego, CA). Compound transfer was followed by the addition of 1 uL of 0.25 ng/mL TGF-beta1 or assay buffer using two separate tips of Flying Reagent Dispenser (FRD, Aurora Discovery, San Diego, CA). The assay plates were incubated at 37 C and 5% CO2 for 5 hr. One uL of LiveBLAzer B/G FRET substrate (Life Technologies) was added using a Flying Reagent Dispenser (FRD, Aurora Discovery, San Diego, CA) and the plates were incubated at room temperature for 2 hr. Fluorescence intensity (405 nm excitation, 460 nm and 530 nm emissions) was measured using an Envision plate reader (PerkinElmer, Shelton, CT). For cytotoxicity read, 4 uL of CellTiter-Glo reagent (Promega Corporation, Madison, WI) was added to each well of the assay plates using FRD. After 30 min incubation at room temperature, the luminescence intensity was measured using ViewLux plate reader (PerkinElmer).
Background: qHTS replaces the single test concentration by a dilution series.
`C[Si]1(C)N[Si](C)(C)N[Si](C)(C)N1`: the call was inactive.
Same read-out and setting: then `O=C(COCCOCCOCC(=O)Nc1c(I)cc(I)c(C(=O)O)c1I)Nc1c(I)cc(I)c(C(=O)O)c1I`, with “inactive”; and `CC(C)SCc1ccco1`, with “inactive”.
Consider `Cn1c(=O)c2c(ncn2CC2OCCO2)n(C)c1=O`, for which the molecule was classed as inactive.
On the same count and under the same terms, the result for `CC(=O)c1ccc2c(c1)CCCC2` reads “inactive”; that for `CCN1CN(CC)CN(CC)C1`, “inactive”.
`Cc1ccccc1N1CCN(CCc2nnc3n2CCCC3)CC1`: the result was inactive.
Consider `CC(C)COC(=O)CCCCC(=O)OCC(C)C`, for which the molecule was classed as inactive.
Still for that read-out and setting: then `Nc1cc(S(=O)(=O)O)ccc1S(=O)(=O)O`, with “inactive”.
The same measure, in the same setting: then `CC(C)COC(=O)CC(C(=O)OCC(C)C)S(=O)(=O)O` (stereo not given), with “inactive”.
Still for that read-out and setting: the result for `COC(/C=C(\C)CCC=C(C)C)OC` reads “inactive”.
As for `CCCCC[Si](OCC)(OCC)OCC`, the result was inactive.
For `BrC/C=C/CBr`, the viability change, negative = cytotoxic is 0.16% [at 15.8 µM].
On to `NS(=O)(=O)c1ccccc1OC(F)(F)F`, for which the result was inactive.
Still for that read-out and setting: the result for `O=CN1CCOCC1` reads “inactive”.
Regarding `Cc1nc2ccccc2c(=O)o1`, the molecule was classed as inactive.
The same measure, in the same setting: then `Cc1nc2n(c(=O)c1CCN1CCC(C(=O)c3ccc(F)cc3)CC1)CCS2`, with “inactive”.
Consider `N#CCCOCCOCCC#N`, for which the result was inactive.
The same measure, in the same setting: then `CC(C)COC(=O)/C=C/c1ccccc1`, with “inactive”.
With `Cc1ncc([N+](=O)[O-])n1CC(O)CCl` (stereo not given), the molecule was classed as inactive.
As to `COc1cc([N+](=O)[O-])ccc1N`, the molecule was called inactive.
As to `Nc1ccc(/C=C/c2ccc(N)cc2S(=O)(=O)O)c(S(=O)(=O)O)c1`, the viability change, negative = cytotoxic is -0.698% [at 0.29 µM].
For the molecule `CCC1COC(=O)O1` (stereo not given), the molecule was classed as inactive.
For `CCCCCC(=O)OCC`, the call was inactive.
Still for that read-out and setting: then `Cc1cccc(C(=O)O)c1[N+](=O)[O-]`, with “inactive”.
On the same count and under the same terms, the result for `C[C@H](CCC(=O)O)[C@H]1CC[C@H]2[C@@H]3[C@H](O)C[C@@H]4C[C@H](O)CC[C@]4(C)[C@H]3C[C@H](O)[C@]12C` reads “inactive”; that for `CC(=O)OCC(=O)[C@@]1(O)[C@H](OC(C)=O)C[C@H]2[C@@H]3CCC4=CC(=O)C=C[C@]4(C)[C@@]3(F)[C@@H](O)C[C@@]21C`, “inactive”.
As for `CC(C)(CO)[C@@H](O)C(=O)NCCCO`, the molecule was classed as inactive.
With `Cc1ccccc1C(=O)N1CC/C(=N\OS(=O)(=O)O)c2ccc(Cl)cc21`, the call was inactive.
On to `COCC(=O)Nc1c(I)c(C(=O)NCC(O)CO)c(I)c(C(=O)N(C)CC(O)CO)c1I` (stereo not given), for which the molecule was classed as inactive.
On the same count and under the same terms, then `CC(C)CCC(=O)CCC(C)C`, with “inactive”.
Same read-out and setting: the result for `CN=C(NC#N)NCCSCc1csc(N=C(N)N)n1` reads “inactive”; that for `c1ccc(CNc2ncnc3nc[nH]c23)cc1`, “inactive”; that for `Cc1cccc(NC(=S)N(C)C)c1`, “inactive”.
The same measure, in the same setting: the result for `C=C[C@@H](C)CCC=C(C)C` reads “inactive”; that for `NC(Cc1c[nH]c2ccccc12)C(=O)O` (stereo not given), “inactive”.
Consider `CC(C)c1ccccc1O`, for which the molecule was called inactive.
As for `O=C(/C=C/c1ccccc1)NCCO`, the molecule was classed as inactive.
As for `O=C1OC(=O)c2ccccc21`, the outcome was inactive.
As to `C=C(C)C(=O)OCCCCCCOC(=O)C(=C)C`, the molecule was classed as inactive.

(Values after PubChem BioAssay (Tox21).)
